Experiment [1] addresses Lysosomal acid glucosylceramidase (Homo sapiens) (UniProt P04062). Description: Glucocerebrosidase-p2 (AID 348; in the data active means potency below about 10 µM; further: potency means the concentration at half of the fitted maximal effect). Particulars: purified GBA, blue fluorogenic substrate, 40 min. The method in brief: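 Normal human glucocerebrosidase (0.2 nM) with blue fluorogenic substrate (80 uM final) in citrate/phosphate pH 5.9 with 10mM sodium taurocholate, 0.01% tween-20; 40 min RT, NaOH/glycine stop; fluorescence Ex 365/Em 440; AC50 from a titration from 0.6 nM upwards.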

A short description of experiment [2]: AP1 Signaling Pathway (AID 357; active means well fitted curve in either direction with a large enough effect, not every such curve was filed as active; further: on the % scale 0 is the no-effect control and ±100 the full control effect). Particulars: ME-180 AP-1-bla reporter, EGF-induced, beta-lactamase ratio, 5 h; at 7.69 µM (top of the series) unless noted. An outline of the steps:
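ME-180 cells with beta-lactamase reporter under AP-1 response element, stimulated with EC50 EGF; compounds tested in titration series, 5 h at 37 °C. CCF4 substrate added 2.5 h at room temperature; 460/530 nm emission ratio gave %activity and AC50.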

For experiment [3], the target named is Cytochrome P450 1A2 (Homo sapiens) (UniProt P05177). Description: p450-cyp1a2 (AID 410; calls by dose curve; further: potency means the concentration at half of the fitted maximal effect). Particulars: recombinant CYP1A2, luciferin-ME demethylation, luminescence; series mostly up to 57 µM. The method in brief: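 O-Demethylation of luciferin 6' methyl ether by human CYP1A2 is monitored as luciferase luminescence. Substrate sits at Km (100uM); enzyme is 20nM. Values are scaled to 57 uM furafylline as maximal inhibition.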
Cytochrome P450 1A2 (Homo sapiens), sequence (P05177 whole entry, looked up): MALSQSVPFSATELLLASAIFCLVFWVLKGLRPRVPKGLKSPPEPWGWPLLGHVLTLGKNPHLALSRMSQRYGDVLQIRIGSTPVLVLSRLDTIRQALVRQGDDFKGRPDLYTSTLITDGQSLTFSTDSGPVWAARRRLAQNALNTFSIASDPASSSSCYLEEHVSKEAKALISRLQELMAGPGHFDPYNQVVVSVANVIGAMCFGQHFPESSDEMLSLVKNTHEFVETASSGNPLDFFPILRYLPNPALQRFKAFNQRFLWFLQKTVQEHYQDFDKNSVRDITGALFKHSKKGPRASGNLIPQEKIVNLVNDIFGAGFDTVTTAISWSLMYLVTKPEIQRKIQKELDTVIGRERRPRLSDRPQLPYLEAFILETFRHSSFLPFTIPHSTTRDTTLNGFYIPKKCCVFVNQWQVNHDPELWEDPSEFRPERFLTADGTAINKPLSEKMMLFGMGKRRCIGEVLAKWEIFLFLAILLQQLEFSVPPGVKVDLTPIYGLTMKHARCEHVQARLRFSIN

Experiment [4] can be described thus: NFAT Signaling Pathway (AID 444; active means well fitted curve in either direction with a large enough effect, not every such curve was filed as active;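 further: carbachol stimulus at about its EC50 of 1 µM final; on the % scale 0 is the no-effect control and ±100 the full control effect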). Particulars: Jurkat NFAT-bla M1, carbachol, beta-lactamase ratio, 5 h; at 7.69 µM (top of the series) unless noted. The method in brief:
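Jurkat cells with NFAT-driven β-lactamase reporter and co-expressed M1 receptor, stimulated with carbachol (final 1 uM, ~EC50), compound titration, 5 h at 37 °C. CCF4 loaded 1 h at RT; 460/530 nm ratio gave %activity and AC50.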

The nature of experiment [5]: Stat Signaling Pathway (AID 446; active means well fitted curve in either direction with a large enough effect, not every such curve was filed as active;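 further: ME-180 cervical cancer cells given 40 pM IL-6 alongside compound; SIE-controlled beta-lactamase reporter measured as 460/530 nm FRET emission ratio; on the % scale 0 is the no-effect control and ±100 the full control effect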). The following applies: ME-180 (cervical carcinoma) SIE beta-lactamase reporter, IL-6 stimulated, 5 h; at 7.69 µM (top of the series) unless noted. An outline of the steps: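 Overnight-plated ME-180 cells bearing a STAT Inducible Element beta-lactamase reporter; 5 h co-exposure to compound and 40 pM IL-6; values normalized to 300 pM IL-6 and 125 nM JAK inhibitor controls.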

Experiment [6] has as its target Glucocorticoid receptor (Homo sapiens) (UniProt P04150). Description: GR-GFP Redistribution (AID 450;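 active means compounds whose dose series gives a full or clear partial fitted curve of increased nuclear translocation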; further: potency means the concentration at half of the fitted maximal effect). The following applies: U2OS GR-GFP nuclear translocation, laser cytometry, 2 h.
Experiment [7] has the same target. Description: GR-EFC Redistribution (AID 451; calls by dose curve; further: potency means the concentration at half of the fitted maximal effect). The following applies: CHO-K1 GR-EFC translocation, beta-gal luminescence, 2 h. An outline of the steps:
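CHO-K1 cells expressing nuclear EA and GR-ED fragments of b-gal; compounds titrated up to 46 uM final, 2 h at 37 C. GR nuclear translocation read as complemented b-gal luminescence after 1 h RT detection.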

Experiment [8] addresses Mitogen-activated protein kinase 10 (Mus musculus) (UniProt Q61831). Description: JNK3 AlphaScreen Assay (AID 530; active means well fitted curve in either direction with a large enough effect, not every such curve was filed as active;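 further: kinase came from lysate of stimulated human HepG2 cells; signal reports phosphorylation of biotinylated GST-cJun 1-79 at Ser73 with 10 µM ATP; on the % scale 0 is the no-effect control and ±100 the full control effect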). The following applies: JNK3 lysate, c-Jun phosphorylation; series mostly up to 57.1 µM. The method in brief:
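Activity was read by AlphaScreen after JNK3-containing HepG2 lysate (cytokine pre-activated) phosphorylated biotinylated GST-cJun with 10 uM ATP at room temperature. Phospho-Ser73 cJun antibody with Protein-A acceptor beads provided detection.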

The target in experiment [9] is 3',5'-cyclic-AMP phosphodiesterase 4B (Homo sapiens) (UniProt Q07343). Description: qHTS Assay for Inhibitors of PDE-IV (AID 607; active means well fitted activation curve with a large enough effect in the main read-out, with a control signal flat, not every such curve was filed as active; further: % of control where 0% means no effect). Particulars: HEK293 ACTOne CNG channel cells, membrane potential fluorescence; series mostly up to 22.9 µM. An outline of the steps: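 Live HEK293 cells with a modified cyclic nucleotide-gated (CNG) channel report intracellular cAMP via membrane-potential dye fluorescence (ex 535/em 590 nm). Endogenous PDE-IV was targeted. Compounds were tested at up to 22.9 uM final; RO 20-1724 100 uM served as control.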
3',5'-cyclic-AMP phosphodiesterase 4B (Homo sapiens), sequence (Q07343 whole entry, looked up): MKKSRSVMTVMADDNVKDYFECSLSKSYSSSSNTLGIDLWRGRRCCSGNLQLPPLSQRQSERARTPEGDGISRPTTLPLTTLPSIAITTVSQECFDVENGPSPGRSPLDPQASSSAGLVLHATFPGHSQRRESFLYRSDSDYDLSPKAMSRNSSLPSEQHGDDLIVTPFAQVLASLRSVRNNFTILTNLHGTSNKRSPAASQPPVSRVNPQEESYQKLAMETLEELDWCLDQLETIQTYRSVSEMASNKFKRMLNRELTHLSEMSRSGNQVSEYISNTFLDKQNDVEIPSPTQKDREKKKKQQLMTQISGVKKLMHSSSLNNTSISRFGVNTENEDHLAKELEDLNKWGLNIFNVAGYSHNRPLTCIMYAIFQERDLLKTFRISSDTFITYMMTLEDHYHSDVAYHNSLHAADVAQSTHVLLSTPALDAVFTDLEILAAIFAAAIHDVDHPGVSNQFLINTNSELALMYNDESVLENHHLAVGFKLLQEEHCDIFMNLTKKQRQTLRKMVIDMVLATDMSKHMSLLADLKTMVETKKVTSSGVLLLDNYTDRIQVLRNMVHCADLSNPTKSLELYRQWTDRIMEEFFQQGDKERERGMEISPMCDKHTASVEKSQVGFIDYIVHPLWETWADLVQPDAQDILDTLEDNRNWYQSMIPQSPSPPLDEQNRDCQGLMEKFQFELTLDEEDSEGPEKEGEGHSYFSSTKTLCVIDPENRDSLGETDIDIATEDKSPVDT

Experiment [10] deals with Cytochrome P450 3A4 (Homo sapiens) (UniProt P08684). Description: qHTS Assay for Inhibitors and Substrates of Cytochrome P450 3A4 (AID 884). Further: potency means the concentration at half of the fitted maximal effect; nearly all actives have a fitted effect of over 50% in size. Particulars: recombinant CYP3A4, Luciferin-PPXE luminescence; series mostly up to 57.1 µM. An outline of the steps: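 Luminescent readout of luciferin produced by CYP3A4 (20 nM) dealkylation of Luciferin-PPXE, 25 uM (its KM). NADPH-driven reaction ran 60 min at RT after 10 min compound preincubation; data scaled to 57 uM ketoconazole as 100% inhibition.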
Cytochrome P450 3A4 (Homo sapiens), sequence (P08684 whole entry, looked up): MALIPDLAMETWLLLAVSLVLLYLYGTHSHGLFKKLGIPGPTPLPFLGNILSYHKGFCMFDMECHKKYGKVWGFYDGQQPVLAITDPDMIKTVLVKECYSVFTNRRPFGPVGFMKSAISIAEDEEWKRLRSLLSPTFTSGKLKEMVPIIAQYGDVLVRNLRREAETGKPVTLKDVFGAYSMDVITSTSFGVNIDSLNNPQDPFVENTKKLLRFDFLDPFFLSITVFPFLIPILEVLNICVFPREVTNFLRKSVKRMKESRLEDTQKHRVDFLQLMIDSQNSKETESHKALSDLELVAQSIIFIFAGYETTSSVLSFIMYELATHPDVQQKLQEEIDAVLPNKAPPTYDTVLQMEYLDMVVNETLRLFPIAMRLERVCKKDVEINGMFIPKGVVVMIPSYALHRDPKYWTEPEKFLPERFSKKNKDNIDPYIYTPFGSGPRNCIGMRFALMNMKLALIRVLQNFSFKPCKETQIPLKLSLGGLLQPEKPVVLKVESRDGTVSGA

Experiment [11] shares this target. Description: qHTS Assay for Activators of Cytochrome P450 3A4 (AID 885). Further: nearly all actives have a fitted effect of over 65% in size. Particulars: recombinant CYP3A4, Luciferin-PPXE luminescence, 60 min; series mostly up to 57.1 µM. An outline of the steps: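 Using 20nM recombinant human CYP3A4 in potassium phosphate (200mM), substrate Luciferin-PPXE at 25uM, luminescent luciferin detection followed a 60-min RT NADPH reaction; data scaled to 57 uM ketoconazole.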

Experiment [12] addresses Cytochrome P450 2C19 (Homo sapiens) (UniProt P33261). Description: qHTS Assay for Inhibitors and Substrates of Cytochrome P450 2C19 (AID 899). Further: potency means the concentration at half of the fitted maximal effect; nearly all actives have a fitted effect of over 60% in size. The following applies: recombinant CYP2C19, luciferin-H EGE luminescence; series mostly up to 57.1 µM. An outline of the steps:
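5 nM human CYP2C19 with 10uM Luciferin-H EGE (at KM) in 50mM KPO4, compound preincubated 10 min at 37C, then NADPH regeneration for 60 min at 37C. Luciferin read by luminescence after detection reagent; normalized to 57uM ketoconazole as full inhibition.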

Experiment [13] addresses Dual specificity protein kinase CLK4 (Homo sapiens) (UniProt Q9HAZ1). Description: qHTS Assay for Inhibitors of CDC-like Kinase 4 (Kinase-Glo Assay) (AID 1770). Further: nearly all actives have a fitted effect of over 65% in size. Further: potency means the concentration at half of the fitted maximal effect. Particulars: recombinant Clk4, Kinase-Glo ATP depletion luminescence; series mostly up to 66.7 µM. The method in brief:
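Substrate mix (RS peptide 100 uM, ATP 1 uM) dispensed, compound pinned in, then Clk4 added to 25 nM final. Incubated 4.5 h at RT; Kinase-Glo reagent added, luminescence read after 5 min.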

The target is the same in experiment [14]. Description: qHTS Assay for Inhibitors of CDC-like Kinase 4 (ADP-Glo Assay) (AID 1771). Further: nearly all actives have a fitted effect of over 70% in size. Further: potency means the concentration at half of the fitted maximal effect. Particulars: recombinant CLK4, ADP-Glo luminescence; series mostly up to 80 µM. An outline of the steps: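 Compounds are pin-transferred onto substrate mix (100 uM RS peptide, 1 uM ATP), then 25 nM Clk4 is added. After 1 hr at room temperature, ADP-Glo reagent runs 45 min, detection reagent 30 min, then luminescence is read.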

The target is the same in experiment [15]. Description: qHTS Assay for Inhibitors of CDC-like Kinase 4 (ADP-FP Assay) (AID 1795). Further: nearly all actives have a fitted effect of over 60% in size. Further: potency means the concentration at half of the fitted maximal effect. The following applies: Transcreener ADP fluorescence polarization; series mostly up to 50 µM. An outline of the steps: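 Clk4 6.25 nM; RS peptide 100 uM; ATP 1 uM; 25 mM Tris pH 7.5, 10 mM MgCl2; 1 h reaction. ADP detected via antibody/orange tracer FP displacement; TG003 positive control.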

Experiment [16] deals with Ubiquitin carboxyl-terminal hydrolase 1 (Homo sapiens) (UniProt O94782). Description: Inhibitors of USP1/UAF1: Pilot qHTS (AID 504865).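 Further: rhodamine fluorescence freed from ubiquitin-rhodamine substrate followed over time; top concentration of the series differs between compounds; on the % scale 0 is the no-effect control and ±100 the full control effect; nearly all actives have a fitted effect of over 35% in size.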 The following applies: purified USP1/UAF1, Ub-rhodamine cleavage fluorescence; series mostly up to 54.9 µM. The method in brief: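 In 50mM HEPES pH 7.8 containing 0.5mM EDTA, 1mM TCEP, 0.1 mg/ml BSA and 0.01% Tween-20, 1nM USP1/UAF1 is exposed to compound for 15 min, then Ub-Rho (150nM final) is added and fluorescence is read over time.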
Ubiquitin carboxyl-terminal hydrolase 1 (Homo sapiens), sequence (O94782 whole entry, looked up): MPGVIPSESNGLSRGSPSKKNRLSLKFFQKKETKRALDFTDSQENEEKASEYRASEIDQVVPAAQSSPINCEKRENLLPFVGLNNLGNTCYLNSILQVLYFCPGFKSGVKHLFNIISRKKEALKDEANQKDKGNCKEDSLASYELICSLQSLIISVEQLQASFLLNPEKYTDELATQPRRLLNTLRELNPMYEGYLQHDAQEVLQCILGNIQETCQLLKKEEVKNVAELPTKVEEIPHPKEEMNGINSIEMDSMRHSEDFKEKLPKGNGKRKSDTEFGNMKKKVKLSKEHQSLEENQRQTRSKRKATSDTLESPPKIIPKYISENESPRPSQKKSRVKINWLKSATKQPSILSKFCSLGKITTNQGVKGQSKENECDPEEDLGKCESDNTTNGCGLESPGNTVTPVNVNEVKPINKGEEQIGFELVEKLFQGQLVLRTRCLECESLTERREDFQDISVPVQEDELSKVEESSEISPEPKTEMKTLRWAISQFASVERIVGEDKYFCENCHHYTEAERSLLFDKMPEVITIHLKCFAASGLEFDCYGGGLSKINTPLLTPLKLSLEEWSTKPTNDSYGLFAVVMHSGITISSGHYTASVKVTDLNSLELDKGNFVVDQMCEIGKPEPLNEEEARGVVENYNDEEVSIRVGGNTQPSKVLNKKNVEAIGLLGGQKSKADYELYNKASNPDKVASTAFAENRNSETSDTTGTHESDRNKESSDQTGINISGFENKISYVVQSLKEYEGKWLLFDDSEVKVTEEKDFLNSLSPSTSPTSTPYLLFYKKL

Experiment [17] can be described thus: Primary qHTS for small molecule stabilizers of the endoplasmic reticulum resident proteome: Secreted ER Calcium Modulated Protein (SERCaMP) assay (AID 1508630). Further: on the % scale 0 is the no-effect control and ±100 the full control effect. Particulars: SH-SY5Y GLuc-SERCaMP (Gaussia luciferase released on ER calcium loss) secretion, thapsigargin, luminescence; series mostly up to 38.4 µM. The method in brief:
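The SH-SY5Y reporter protocol was run at 3 concentrations up to 38.3 uM (primary) or 11 concentrations (follow-up): 16 h compound, 100 nM thapsigargin for 4 h, then extracellular luciferase luminescence.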

Values without a mark were called inactive. Results filed as inconclusive are left out. Active and inactive are the calls of the source. Unless noted, the call rests on the fitted dose curve; in most records, active means well fitted curve in the direction sought with a large enough effect; inconclusive means small, poorly fitted or top-dose-only effect, or another doubt; inactive means no such curve, though single readings can be large; an effect the other way counts as inactive or inconclusive.

Lysosomal acid glucosylceramidase (Homo sapiens), sequence (P04062 whole entry, looked up): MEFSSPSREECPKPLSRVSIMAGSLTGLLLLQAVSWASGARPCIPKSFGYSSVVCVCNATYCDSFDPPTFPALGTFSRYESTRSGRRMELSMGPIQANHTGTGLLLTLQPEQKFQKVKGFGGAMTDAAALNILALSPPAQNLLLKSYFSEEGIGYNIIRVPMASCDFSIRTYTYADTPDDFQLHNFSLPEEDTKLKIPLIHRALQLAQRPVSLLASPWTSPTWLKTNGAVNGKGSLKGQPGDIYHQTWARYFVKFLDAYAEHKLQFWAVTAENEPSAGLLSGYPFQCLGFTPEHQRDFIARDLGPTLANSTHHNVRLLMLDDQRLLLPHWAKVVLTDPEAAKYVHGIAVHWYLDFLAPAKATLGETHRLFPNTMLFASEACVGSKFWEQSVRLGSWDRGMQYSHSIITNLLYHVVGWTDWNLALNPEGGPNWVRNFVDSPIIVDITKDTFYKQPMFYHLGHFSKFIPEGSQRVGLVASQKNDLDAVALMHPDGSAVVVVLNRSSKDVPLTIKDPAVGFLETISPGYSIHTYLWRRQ
Glucocorticoid receptor (Homo sapiens), sequence (P04150 whole entry, looked up): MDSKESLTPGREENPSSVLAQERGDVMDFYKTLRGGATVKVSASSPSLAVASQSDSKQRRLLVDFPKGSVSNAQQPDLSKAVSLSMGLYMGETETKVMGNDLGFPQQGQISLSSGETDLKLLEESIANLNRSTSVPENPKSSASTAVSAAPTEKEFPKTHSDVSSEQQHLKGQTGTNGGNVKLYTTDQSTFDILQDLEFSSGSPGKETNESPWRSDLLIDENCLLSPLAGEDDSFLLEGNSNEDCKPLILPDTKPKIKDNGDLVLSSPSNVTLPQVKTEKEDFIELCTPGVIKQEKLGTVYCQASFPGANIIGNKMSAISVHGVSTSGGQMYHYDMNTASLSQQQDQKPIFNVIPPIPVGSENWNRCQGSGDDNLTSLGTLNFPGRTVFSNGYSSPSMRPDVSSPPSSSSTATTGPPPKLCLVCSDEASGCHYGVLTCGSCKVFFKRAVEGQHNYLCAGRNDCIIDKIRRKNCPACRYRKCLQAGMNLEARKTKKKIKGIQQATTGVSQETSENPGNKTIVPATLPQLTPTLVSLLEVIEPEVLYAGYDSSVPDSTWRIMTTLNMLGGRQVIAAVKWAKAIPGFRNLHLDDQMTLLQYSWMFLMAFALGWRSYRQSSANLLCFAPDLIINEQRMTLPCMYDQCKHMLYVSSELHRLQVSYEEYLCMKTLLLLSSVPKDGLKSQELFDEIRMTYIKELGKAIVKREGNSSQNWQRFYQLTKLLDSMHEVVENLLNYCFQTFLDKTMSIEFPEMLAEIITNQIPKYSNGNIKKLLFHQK
Dual specificity protein kinase CLK4 (Homo sapiens), sequence (Q9HAZ1 whole entry, looked up): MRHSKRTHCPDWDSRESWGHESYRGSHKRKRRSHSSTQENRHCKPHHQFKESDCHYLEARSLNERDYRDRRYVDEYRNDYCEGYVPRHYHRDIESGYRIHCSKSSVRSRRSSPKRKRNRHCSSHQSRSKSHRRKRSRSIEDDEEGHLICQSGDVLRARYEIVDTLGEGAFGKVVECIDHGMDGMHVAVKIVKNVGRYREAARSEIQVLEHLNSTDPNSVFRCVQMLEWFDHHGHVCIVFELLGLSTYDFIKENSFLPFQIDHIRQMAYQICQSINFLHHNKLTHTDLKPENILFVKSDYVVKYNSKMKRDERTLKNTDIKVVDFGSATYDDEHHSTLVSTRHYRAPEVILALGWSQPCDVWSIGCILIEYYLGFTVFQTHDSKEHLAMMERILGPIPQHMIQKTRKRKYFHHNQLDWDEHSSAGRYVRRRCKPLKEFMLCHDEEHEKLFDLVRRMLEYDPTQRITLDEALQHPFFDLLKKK
Cytochrome P450 2C19 (Homo sapiens), sequence (P33261 whole entry, looked up): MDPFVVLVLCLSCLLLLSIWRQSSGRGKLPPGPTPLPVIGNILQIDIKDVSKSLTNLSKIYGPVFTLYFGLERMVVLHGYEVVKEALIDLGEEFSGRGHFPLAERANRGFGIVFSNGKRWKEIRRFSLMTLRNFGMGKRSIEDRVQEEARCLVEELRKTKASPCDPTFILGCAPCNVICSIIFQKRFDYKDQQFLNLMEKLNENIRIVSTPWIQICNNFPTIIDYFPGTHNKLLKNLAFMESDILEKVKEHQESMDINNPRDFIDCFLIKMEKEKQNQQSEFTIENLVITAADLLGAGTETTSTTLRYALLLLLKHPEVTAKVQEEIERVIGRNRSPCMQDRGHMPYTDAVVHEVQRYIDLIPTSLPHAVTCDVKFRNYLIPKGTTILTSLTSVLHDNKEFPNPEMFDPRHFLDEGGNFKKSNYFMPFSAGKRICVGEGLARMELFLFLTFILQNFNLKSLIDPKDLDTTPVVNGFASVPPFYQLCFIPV

In the case of `COc1ccccc1CNc1ccnc(-c2cccc(C#N)c2)n1`, the Potency in experiment [1] is more than 11.4 µM; in [3], 0.794 µM (active); in [6], more than 46 µM; in [7], more than 46 µM; in experiment [10], 3.98 µM (active); in experiment [12], 3.98 µM (active). Also, the Potency in experiment [13] was 7.94 µM (active); in experiment [14], 7.94 µM (active); in [15], 3.16 µM (active). Moreover, the activity change, negative = inhibition is -13.8% in [2] and 8.07% in [4]. Besides, the activity, negative = inhibition in experiment [5] is -11.8%. For the same compound, the Potency entry in experiment [8], in [9], in experiment [11] and in experiment [16] was “inactive” each time. The result in experiment [17] was inactive.

Regarding `COc1ccccc1CCn1c(=O)c(CCc2ccccc2)nc2cncnc21`, the Potency in experiment [1] is more than 11.4 µM; in experiment [3], 7.94 µM (active); in [6], more than 9.22 µM; in experiment [7], more than 46 µM; in experiment [10], 3.16 µM (active); in [12], 3.16 µM (active). For the same compound, the activity change, negative = inhibition in experiment [2] is -16%; in experiment [4] it was -21.1%. For the same compound, the activity, negative = inhibition in experiment [5] was -8.11%. Moreover, the Potency entry in experiment [8], in [11], in experiment [13], in [14], in experiment [15] and in [16] was “inactive” in each case. Also, the result in experiment [17] was inactive.

Take `COc1cccc(Cn2c(=O)c(-c3ccccc3)nc3cnc(OC)nc32)c1`: the Potency was more than 11.4 µM in experiment [1]; 15.8 µM (active) in experiment [3]; more than 9.22 µM in experiment [6]; more than 46 µM in [7]; 7.94 µM (active) in experiment [10]. The figures for the activity change, negative = inhibition in experiment [2] and in [4] were -11.6% and -17.4%, respectively. The activity, negative = inhibition in experiment [5] is 1.57%. The Potency entry in [8], in [11], in experiment [13], in experiment [14], in experiment [15] and in experiment [16] was “inactive” each time. The outcome in experiment [17] was inactive.

Regarding `CS(=O)(=O)Nc1cccc(-c2cncnc2NCc2cccnc2)c1`, the Potency in experiment [1] is more than 11.4 µM; in experiment [3], 15.8 µM (active); in experiment [6] it was more than 46 µM; in [7] it was more than 46 µM; in experiment [12], 3.16 µM (active). Moreover, the activity change, negative = inhibition in [2] is 10.9%; in [4] it was -3.98%. In addition, the activity, negative = inhibition in experiment [5] is -1.28%. The Potency entry in experiment [8], in [9], in experiment [11], in [13], in experiment [14] and in [15] was “inactive” throughout. Besides, the Potency result in experiment [16] is “inactive”. Besides, in experiment [17], the result was inactive.

As to `CN(C)c1cc(-c2cccc(NS(C)(=O)=O)c2)ncn1`, the Potency in experiment [1] is more than 11.4 µM; in [3], 1.26 µM (active); in experiment [6] it was more than 46 µM; in experiment [7], more than 46 µM. In addition, the activity change, negative = inhibition in experiment [2] was 3.12%; in experiment [4], 18.4%. The activity, negative = inhibition in experiment [5] was 1.39%. In addition, the Potency result in [8], in [11], in experiment [13], in experiment [14], in experiment [15] and in experiment [16] was “inactive” each time. Also, in [17], the result was inactive.
